Experimental data taken from PubChem BioAssay AID2058 (Sanford-Burnham Center for Chemical Genomics, 2009).
Hit rate of the full screen: of about 290,000 compounds, about 150 (0.052%) were called active.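 Rule for the calls: active = inhibition of at least 50% with at least 30 cells and total cytoplasm GFP at most 10,000,000; inconclusive = under 30 cells or total GFP of 10,000,000 plus; inactive = the rest.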 The sample as a whole holds a higher share of actives than the screen did. Results with a measured potency or affinity are listed apart.

Target: G-protein coupled receptor 35 (Homo sapiens) (UniProt Q9HC97)
Assay: GPR35 antagonists blocking zaprinast-driven arrestin recruitment, primary screen, imaging, U2OS, beta-arrestin-GFP, zaprinast agonist (AID 2058)
Conditions: U2OS GPR35 beta-arrestin-GFP translocation imaging, zaprinast antagonism; at 10 µM; stronger effect = higher value

Sequence of G-protein coupled receptor 35 (Homo sapiens) (Q9HC97 whole entry, looked up): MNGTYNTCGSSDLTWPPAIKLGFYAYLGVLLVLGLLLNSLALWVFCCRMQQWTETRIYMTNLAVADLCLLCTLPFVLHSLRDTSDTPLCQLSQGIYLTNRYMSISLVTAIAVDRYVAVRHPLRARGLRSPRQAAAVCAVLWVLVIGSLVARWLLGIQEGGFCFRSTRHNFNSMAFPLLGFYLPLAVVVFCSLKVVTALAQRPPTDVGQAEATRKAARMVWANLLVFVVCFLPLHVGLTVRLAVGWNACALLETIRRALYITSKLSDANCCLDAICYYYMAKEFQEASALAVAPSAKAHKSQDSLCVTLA

| Compound | inhibition |
| --- | --- |
| Cc1cccc(/C=C2/S/C(=N/N=C3\CC4CCC3(C)C4(C)C)NC2=O)c1 (stereo not drawn) | 1.3% (inactive) |
| O=C(CCN1C(=O)/C(=C/c2ccc(Cl)cc2)SC1=S)Nc1ccc(C(=O)O)cc1 | 6.4% (inactive) |
| Cc1ccc(S(=O)(=O)N(C)c2ccc(C(=O)NCCc3ccccc3)cc2)cc1 | 3.9% (inactive) |
| COCC(C)NC(=S)Nc1ccccc1[N+](=O)[O-] (stereo not drawn) | -3.3% (inactive) |
| CC(=O)c1cc2c(cc1N/C(=N/S(=O)(=O)c1ccccc1)c1ccc(Cl)cc1)OCO2 | 13.2% (inactive) |
| COc1ccc(-c2nnc(-c3ccc(OCC(C)C)cc3)o2)cc1 | 4.6% (inactive) |
| COc1ccc2c(c1)NC(c1ccc(N(C)C)cc1)c1cccn1-2 (stereo not drawn) | 83.6% (active) |
| Oc1ccc(-c2sc(Nc3ccccc3)n[n+]2-c2ccc(F)cc2)cc1 | 10.2% (inactive) |
| Cc1ccc(NC(=O)C(C)Sc2nnc(-c3cccnc3)n2-c2ccccc2)cc1 (stereo not drawn) | -0.8% (inactive) |
| Cc1ccccc1Cn1c2ccccc2c2cnn(CC(=O)NCCCN3CCN(C)CC3)c(=O)c21 | -6.2% (inactive) |
| O=C(Nc1cccc(-c2cn3ccccc3n2)c1)c1cc2ccccc2oc1=O | -3.4% (inactive) |
| CSC1=NSC2=NC(=O)/C(=C/c3coc4ccccc4c3=O)C(=N)N12 | 4.5% (inactive) |
| Fc1cccc(Cl)c1CSc1ccc(-c2cccnc2)nn1 | 5.4% (inactive) |
| O=C(O)COc1ccc(/C=C/C(=O)c2ccc3ccccc3c2)cc1 | 12.2% (inactive) |
| COc1ccc(/C=c2\s/c(=C/C(=O)c3ccc(C)cc3)[nH]c2=O)cc1OC | 8.2% (inactive) |
| CC(=O)N(Cc1cc2c(C)cc(C)cc2[nH]c1=O)C1CCCCC1 | 1.4% (inactive) |
| CN(C)C=NC(=O)c1ccc(N2CCN(c3ncc(C(F)(F)F)cc3Cl)CC2)cc1 | 14.6% (inactive) |
| Cc1csc2c(N3CCC(C(=O)O)CC3)ncnc12 | -2.1% (inactive) |
| Cc1ccc(-c2c(C(=O)N/N=C/c3ccc(C)o3)nnn2-c2nonc2N)cc1 | 9.3% (inactive) |
| COc1ccc(/C=C2\SC(=S)N(CCC(=O)N3CCCCC3)C2=O)cc1 | 1.2% (inactive) |
| CCOc1cc(/C=C(\C#N)c2nc3ccccc3[nH]2)ccc1OC(C)C(=O)O (stereo not drawn) | 9.3% (inactive) |
| CCCCOc1ccc(C2C3CN(C(=O)OCC)CC=C3C(C#N)=C(N)C2(C#N)C#N)cc1OC (stereo not drawn) | -1.9% (inactive) |
| Cc1ccccc1C(=O)N1CCCN(C(=O)c2ccccc2C)CC1 | -12.2% (inactive) |
| O=C(/C=C/c1ccccc1)NC(NC(=S)Nc1ccc(Cl)cc1)C(Cl)(Cl)Cl (stereo not drawn) | -0.3% (inactive) |
| Cc1cc(=O)cc(C)n1-c1ccc(Cl)cc1 | -8.7% (inactive) |
| O=C(Cn1cccc1C(=O)c1ccccc1)NCCCc1ccccc1 | 3.3% (inactive) |
| CCN1CC=C2C(C#N)=C(N)C(C#N)(C#N)[C@H](c3cccc(OC)c3OC)[C@H]2C1 | 100% (active) |
| C=CCN1C(=O)/C(=C/C=C2/N(CC)c3ccc(S(=O)(=O)N(C)C)cc3N2CC)SC1=S | 9.4% (inactive) |
